Results on 30 sequences are retold here after paper PMC9838217, “Structure of SALL4 zinc finger domain reveals link between AT-rich DNA binding and Okihiro syndrome”.

Holding throughout (assay): HT-SELEX; high values mean tight binding
Holding throughout (details): protein: recombinant; vector His6-GST; dsDNA, one strand shown

For one assay, the target named is T1, SALL4 ZFC4 WT (HT-SELEX) (Mus musculus, UniProt Q8BX22 870-940).
T1 sequence: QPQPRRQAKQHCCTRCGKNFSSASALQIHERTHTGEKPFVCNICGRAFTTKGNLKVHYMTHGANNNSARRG
A digest of the protocol:
(§1)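 A 100 µl reaction of 10 mM Tris–HCl pH 7.5, 50 mM NaCl, poly(dI-dC) and DTT held purified recombinant mouse SALL4 zinc finger cluster 4 (residues 870–940, 1 µg) and library DNA (1.5 µg first cycle, 200 ng later) for 10 min at room temperature. Complexes captured on Ni2+ beads were washed, PCR-amplified and reselected for up to 6 cycles, in triplicate, then MiSeq-sequenced and scanned for 6-mers. Binding signal is the read fraction of each canonical k-mer expressed as fold change over the initial random library.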

For assay [1], the target named is T2, SALL4 ZFC4 R900W (HT-SELEX) (Mus musculus, UniProt Q8BX22 870-940, R900W).
T2 sequence: T1 sequence with R31W
A digest of the protocol: as §1

Assay [2] concerns the target T3, SALL4 ZFC4 G921D (HT-SELEX) (Mus musculus, UniProt Q8BX22 870-940, G921D).
T3 sequence: T1 sequence with G52D
The method in brief:
as §1

Changes are numbered by the printed parent chain.

In the case of CTGTGA, the binding signal with SALL4 ZFC4 WT (HT-SELEX) is 0.75 ± 0.0215 fold-change vs cycle 0; in assay [1], 0.869 ± 0.0352 fold-change vs cycle 0; in assay [2], 0.91 ± 0.0154 fold-change vs cycle 0.
For CGATTA, in that order: 1.16 ± 0.0473 fold-change vs cycle 0, 1.17 ± 0.0726 fold-change vs cycle 0 and 1.18 ± 0.023 fold-change vs cycle 0.
Turning to CCATTA, the binding signal with SALL4 ZFC4 WT (HT-SELEX) worked out at 1.33 ± 0.0471 fold-change vs cycle 0; in assay [1], 1.4 ± 0.0728 fold-change vs cycle 0; in assay [2], 1.32 ± 0.097 fold-change vs cycle 0.
For ACTAAG, in that order: 1.42 ± 0.0426 fold-change vs cycle 0, 1.61 ± 0.0315 fold-change vs cycle 0 and 1.45 ± 0.0661 fold-change vs cycle 0.
For AGGCTA, in that order: 0.619 ± 0.0154 fold-change vs cycle 0, 0.751 ± 0.013 fold-change vs cycle 0 and 0.829 ± 0.0213 fold-change vs cycle 0.
On to ACAGGT, for which the binding signal in the assay with SALL4 ZFC4 WT (HT-SELEX) came to 0.824 ± 0.0401 fold-change vs cycle 0; in assay [1] it was 0.95 ± 0.0293 fold-change vs cycle 0; in assay [2] it was 0.985 ± 0.0191 fold-change vs cycle 0.
Turning to AAACGC, the binding signal turned out to be 0.392 ± 0.00979 fold-change vs cycle 0 in the assay with SALL4 ZFC4 WT (HT-SELEX), 0.449 ± 0.0166 fold-change vs cycle 0 in assay [1] and 0.58 ± 0.0501 fold-change vs cycle 0 in assay [2].
For GTCCAA, the binding signal with SALL4 ZFC4 WT (HT-SELEX) was 0.622 ± 0.0212 fold-change vs cycle 0; in assay [1] it was 0.742 ± 0.0519 fold-change vs cycle 0; in assay [2] it was 0.828 ± 0.0714 fold-change vs cycle 0.
With GACACC, the binding signal with SALL4 ZFC4 WT (HT-SELEX) stood at 0.393 ± 0.0241 fold-change vs cycle 0; in assay [1] it was 0.461 ± 0.0351 fold-change vs cycle 0; in assay [2], 0.593 ± 0.067 fold-change vs cycle 0.
For the sequence ATCAGC, the values for the binding signal (in the assay with SALL4 ZFC4 WT (HT-SELEX); in assay [1]; in assay [2]) were 0.664 ± 0.0167 fold-change vs cycle 0, 0.738 ± 0.048 fold-change vs cycle 0 and 0.836 ± 0.0337 fold-change vs cycle 0, respectively.
With CCCTCC, the binding signal in the assay with SALL4 ZFC4 WT (HT-SELEX) came out at 0.318 ± 0.0193 fold-change vs cycle 0; in assay [1] it was 0.362 ± 0.0224 fold-change vs cycle 0; in assay [2] it was 0.457 ± 0.0716 fold-change vs cycle 0.
The matching figures for CAGCTG: 0.312 ± 0.0432 fold-change vs cycle 0, 0.397 ± 0.0183 fold-change vs cycle 0 and 0.499 ± 0.0395 fold-change vs cycle 0.
Consider AGACGA, for which the binding signal in the assay with SALL4 ZFC4 WT (HT-SELEX) amounted to 0.675 ± 0.0154 fold-change vs cycle 0; in assay [1] it was 0.786 ± 0.0316 fold-change vs cycle 0; in assay [2] it was 0.86 ± 0.0237 fold-change vs cycle 0.
For ACTCCC, in that order: 0.553 ± 0.0252 fold-change vs cycle 0, 0.612 ± 0.0294 fold-change vs cycle 0 and 0.716 ± 0.0322 fold-change vs cycle 0.
The matching figures for AGTCAC: 0.789 ± 0.043 fold-change vs cycle 0, 0.9321 ± 0.00858 fold-change vs cycle 0 and 0.975 ± 0.0241 fold-change vs cycle 0.
As to AACTTA, the binding signal in the assay with SALL4 ZFC4 WT (HT-SELEX) was determined as 2.13 ± 0.126 fold-change vs cycle 0; in assay [1] it was 2.11 ± 0.126 fold-change vs cycle 0; in assay [2], 1.89 ± 0.231 fold-change vs cycle 0.
As to TCACCA, the binding signal with SALL4 ZFC4 WT (HT-SELEX) was 0.829 ± 0.0293 fold-change vs cycle 0; in assay [1] it was 0.931 ± 0.0104 fold-change vs cycle 0; in assay [2], 0.988 ± 0.0172 fold-change vs cycle 0.
Take AAAGGA: the binding signal turned out to be 1.36 ± 0.0473 fold-change vs cycle 0 in the assay with SALL4 ZFC4 WT (HT-SELEX), 1.57 ± 0.109 fold-change vs cycle 0 in assay [1] and 1.44 ± 0.105 fold-change vs cycle 0 in assay [2].
In the case of AATTTG, the binding signal in the assay with SALL4 ZFC4 WT (HT-SELEX) was found to be 1.6 ± 0.112 fold-change vs cycle 0; in assay [1], 1.56 ± 0.101 fold-change vs cycle 0; in assay [2], 1.51 ± 0.0903 fold-change vs cycle 0.
On to CCTCTA, for which the binding signal in the assay with SALL4 ZFC4 WT (HT-SELEX) came out at 0.817 ± 0.034 fold-change vs cycle 0; in assay [1], 0.915 ± 0.0455 fold-change vs cycle 0; in assay [2], 0.953 ± 0.0421 fold-change vs cycle 0.
Consider CTTATC, for which the binding signal stood at 1.5 ± 0.0472 fold-change vs cycle 0 with SALL4 ZFC4 WT (HT-SELEX), 1.62 ± 0.0833 fold-change vs cycle 0 in assay [1] and 1.44 ± 0.0973 fold-change vs cycle 0 in assay [2].
Consider ACTTGC, for which the binding signal was found to be 0.656 ± 0.0276 fold-change vs cycle 0 with SALL4 ZFC4 WT (HT-SELEX), 0.723 ± 0.0488 fold-change vs cycle 0 in assay [1] and 0.815 ± 0.0179 fold-change vs cycle 0 in assay [2].
For ACAAAT, in that order: 1.82 ± 0.0876 fold-change vs cycle 0, 1.76 ± 0.0787 fold-change vs cycle 0 and 1.61 ± 0.106 fold-change vs cycle 0.
Consider AAAGAA, for which the binding signal in the assay with SALL4 ZFC4 WT (HT-SELEX) came out at 1.95 ± 0.101 fold-change vs cycle 0; in assay [1], 2.12 ± 0.151 fold-change vs cycle 0; in assay [2], 1.8 ± 0.181 fold-change vs cycle 0.
The matching figures for TCGTCA: 0.675 ± 0.0174 fold-change vs cycle 0, 0.765 ± 0.0313 fold-change vs cycle 0 and 0.852 ± 0.012 fold-change vs cycle 0.
For CTACCA, the binding signal was 0.775 ± 0.0319 fold-change vs cycle 0 with SALL4 ZFC4 WT (HT-SELEX), 0.894 ± 0.00977 fold-change vs cycle 0 in assay [1] and 0.96 ± 0.00989 fold-change vs cycle 0 in assay [2].
Regarding CATAGC, the figures for the binding signal (in the assay with SALL4 ZFC4 WT (HT-SELEX); in assay [1]; in assay [2]) were 0.663 ± 0.0317 fold-change vs cycle 0, 0.746 ± 0.0368 fold-change vs cycle 0 and 0.844 ± 0.0408 fold-change vs cycle 0, respectively.
GCAATA: the binding signal with SALL4 ZFC4 WT (HT-SELEX) was 1.12 ± 0.0362 fold-change vs cycle 0; in assay [1], 1.04 ± 0.028 fold-change vs cycle 0; in assay [2], 1.11 ± 0.028 fold-change vs cycle 0.
Consider ACATGA, for which the binding signal with SALL4 ZFC4 WT (HT-SELEX) came out at 1.38 ± 0.0574 fold-change vs cycle 0; in assay [1] it was 1.49 ± 0.0283 fold-change vs cycle 0; in assay [2], 1.4 ± 0.088 fold-change vs cycle 0.
Consider ACCGAG, for which the binding signal is 0.423 ± 0.0215 fold-change vs cycle 0 with SALL4 ZFC4 WT (HT-SELEX), 0.496 ± 0.0188 fold-change vs cycle 0 in assay [1] and 0.586 ± 0.0556 fold-change vs cycle 0 in assay [2].
